Screening results: PubChem BioAssay, several laboratories
MRP reversal = compounds reversing MRP-mediated drug resistance | H69AR cells + 2 uM doxorubicin, CellTiter-Glo, 72 h | differential viability (reversal), % at 10 µM | 85,000 compounds, 0.04% hits | AID 602;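 active = viability drop by adding the cancer drug above about 55%, with treated viability meeting a 40% cutoff, limit read from the data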;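 also: larger differential means the compound sensitizes cells more to doxorubicin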
CYP2C9 act = CYP2C9 (human) activation; activation factor at 5 µM; recombinant CYP2C9, luciferin-H conversion, luminescence; active compounds read high; factor 1 = untreated enzyme, 0 = blocked; 96,000 compounds, 1.4% hits; AID 1024;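 active = activation factor of 2 or more for CYP2C9 at a 5 µM dose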
Target sequence (P11712 whole entry, looked up): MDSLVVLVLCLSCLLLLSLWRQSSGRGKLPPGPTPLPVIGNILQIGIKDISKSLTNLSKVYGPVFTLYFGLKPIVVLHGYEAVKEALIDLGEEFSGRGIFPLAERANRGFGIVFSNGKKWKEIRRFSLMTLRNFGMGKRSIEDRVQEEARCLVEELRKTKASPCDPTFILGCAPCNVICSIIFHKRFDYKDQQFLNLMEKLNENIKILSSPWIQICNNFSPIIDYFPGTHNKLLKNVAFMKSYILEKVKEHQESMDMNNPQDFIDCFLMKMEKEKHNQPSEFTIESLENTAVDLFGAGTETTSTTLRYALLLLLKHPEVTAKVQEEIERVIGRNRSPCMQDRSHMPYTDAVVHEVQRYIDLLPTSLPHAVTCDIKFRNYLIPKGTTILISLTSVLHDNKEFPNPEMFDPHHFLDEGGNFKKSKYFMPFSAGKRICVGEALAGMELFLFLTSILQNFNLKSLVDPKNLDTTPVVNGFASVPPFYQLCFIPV
MRP1 act = activators of MRP-1; 140,000 compounds, 0.61% hits; viability increase, % at 10 µM; H69AR cells + doxorubicin, viability rescue, CellTiter-Glo;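 active = viability gain under doxorubicin at or above a set limit, the compound median plus 3 SD, cut at about 4.7% in these data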;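 also: MRP-1 overexpressing cells given doxorubicin 25 µM after compound pretreatment; 18-22 h compound pretreatment then 72 h with doxorubicin before readout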
CYP2C19 act = cytochrome P450 2C19 (human) activation; recombinant CYP2C19, luciferin-H EGE luminescence; active compounds read high; 0 = fully inhibited enzyme, 1 = untreated enzyme; AID 1025; activation factor at 5 µM; 96,000 tested, under 10 active; P33261;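 active = activation factor of at least 2 at 5 µM in the primary screen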
CYP2C19 inhib = blocks human cytochrome P450 2C19; 96,000 compounds, 21% hits; CYP2C19 Supersomes, luciferin-H EGE luminescence, 30 min; P33261; inhibition, % at 5 µM; AID 778;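 active = CYP2C19 inhibition above a set limit at 5 µM in the primary screen, cut at about 50% in these data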
CYP2C9 inh = human CYP2C9 inhibition | inhibition, % at 5 µM | CYP2C9 Supersomes, luciferin-H conversion, luminescence | 96,000 compounds, 20% hits | AID 777;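 active = blocking of liver enzyme CYP2C9 beyond about 50% at 5 µM, limit read from the data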
Numbers stand for hits; i = inactive; nt = not tested or not shown. This is a sample that favours compounds with a hit; in the whole collection about 21% have one here.

SMILES	MRP reversal	CYP2C9 act	MRP1 act	CYP2C19 act	CYP2C19 inhib	CYP2C9 inh
O=C(CSc1nnnn1-c1ccccc1)CC(=O)Nc1ccc(Cl)cc1	i	2.4	i	i	i	i
CC1Cc2ccccc2N1C(=O)CSc1nnc2n1C(C)(C)Cc1ccccc1-2 (configuration not stated)	i	i	i	i	74	56
COC(=O)c1c(C)[nH]c(C(=O)/C=C/c2ccccc2)c1C	nt	nt	i	nt	nt	nt
CC(=O)Nc1ccc(S(=O)(=O)NCCSCc2ccc(Cl)cc2Cl)cc1	nt	i	i	i	57	81
O=C(COC(=O)C1CCN(S(=O)(=O)c2ccc3c(c2)OCCO3)CC1)Nc1cc(C(F)(F)F)ccc1Cl	nt	nt	i	nt	nt	nt
COc1cccc(-c2nc(CS(=O)(=O)CC(=O)NCc3ccccc3OC)c(C)o2)c1	nt	nt	i	nt	nt	nt
COc1cccc(/C=C/C(=O)OCC(=O)Nc2cc(C(F)(F)F)ccc2Cl)c1	nt	nt	i	nt	nt	nt
CCC(C)(C)n1nnnc1C(c1cccc(C#N)c1)N1CCN(c2cc(C)ccc2C)CC1 (configuration not stated)	i	i	nt	i	51.9	70.2
O=C(OC[C@@H]1CCCN2CCCC[C@H]12)c1cc2ccccc2oc1=O	nt	nt	i	nt	nt	nt
CN1CCN(c2cc(N3CCc4ccccc4C3)c(F)cc2[N+](=O)[O-])CC1	nt	nt	i	nt	nt	nt
CN(Cc1ccccc1)c1nc(N)c([N+](=O)[O-])c(NCc2ccccc2)n1	nt	nt	i	nt	nt	nt
COc1ccc(-c2cnn3c4c(c(C)nc23)CCN4C(C)C)cc1OC	nt	i	i	i	i	i
O=C(/C(C=Nc1ccc(Br)cc1)=C(/O)c1ccco1)C(F)(F)F	nt	nt	i	nt	nt	nt
CC(C)Oc1ccc(C(CC(=O)N(C)CCC#N)c2ccc(F)cc2)cc1 (configuration not stated)	nt	nt	i	nt	nt	nt
S=c1[nH]nc(-c2ccncc2)n1Cc1ccco1	i	i	i	i	i	61
O=C(CSc1nnc(CNc2ccc(F)cc2)n1Cc1ccccc1)N1CCOCC1	i	i	i	i	i	i
CC(C)C(=O)Nc1ccc(NC(=S)NC(=O)c2ccc([N+](=O)[O-])cc2)cc1	nt	i	i	i	i	i
CSc1nc(N)nc(SCC(=O)OC(C)C)c1C#N	i	i	i	i	i	57
Cc1ccc(CCNC(=O)C2CCN(c3nn4c(=O)cc(C)nc4s3)CC2)cc1	i	i	i	i	i	i
COCCNC(=O)C1CC(=O)N(C2CCCC2)C1 (configuration not stated)	i	i	i	i	i	i
COC(=O)c1c(NC(=O)COC(=O)CCc2ccc(S(=O)(=O)N3CCOCC3)cc2)sc2c1CCC2	nt	nt	i	nt	nt	nt
CC(c1ccccc1F)n1cc(C(=O)NCCc2ccco2)nn1 (configuration not stated)	i	i	i	i	i	58.0
N#CCc1ccc(NS(=O)(=O)c2ccc(C3CCCCC3)cc2)cc1	nt	nt	i	nt	nt	nt
O=C(CSc1nc2ccccc2c(=O)n1Cc1ccco1)c1ccc(F)cc1	i	i	i	i	i	52
COc1ccc(NC(=O)CSc2nnc(-c3ccccn3)n2Cc2ccco2)cc1OC	i	i	i	i	i	i
SMILES	MRP reversal	CYP2C9 act	MRP1 act	CYP2C19 act	CYP2C19 inhib	CYP2C9 inh
COc1ccc(OC)c(NC(=O)C(=O)N/N=C/c2ccccc2[N+](=O)[O-])c1	nt	2.2	i	i	i	i
Cc1ccc(-c2nsc3c(N4CCN(C(=O)c5ccco5)CC4)ncnc23)cc1	i	i	nt	i	i	i
O=C(C1CCN(S(=O)(=O)N2CCCCC2)CC1)N1CCCCC1	nt	nt	i	nt	nt	nt
COC(=O)c1cn(NC(=O)C2CCCO2)c(=O)c2ccccc12 (configuration not stated)	i	nt	i	nt	nt	nt
CCOC(=O)c1ccc(NC(=O)CSc2nnc(C)n2-c2ccccc2)cc1	i	i	i	i	i	i
CCN(CC)S(=O)(=O)c1cc(C(=O)NC2CCCCC2)ccc1C	i	i	i	i	i	65
CN(CCOCCOc1ccc2ccccc2c1)Cc1ccccc1	i	i	i	i	i	i
CSc1nc2[nH]ncc2c(=O)[nH]1	nt	nt	i	nt	nt	nt
COc1cc(NC(=O)c2ccco2)c(OC)cc1NC(=O)CCC(=O)Nc1cc(C)cc(C)c1	i	i	i	i	i	66
c1ccc(OCCCc2nc(-c3cccnc3)no2)cc1	i	i	i	i	64	i
COc1ccc(-c2nn(-c3ccccc3)cc2/C=N/n2cnnc2)cc1OC	i	i	i	i	80.3	i
O=C(CSc1cccc(C(F)(F)F)c1)NC(=O)c1ccccc1	nt	nt	i	nt	nt	nt
COc1ccc(NC(=O)CN2CCC(C)CC2)c([N+](=O)[O-])c1	nt	i	i	i	65	54
CCSc1nnc(NC(=O)CSc2nc3c(c(=O)n2CC)SC(C)C3)s1 (configuration not stated)	i	i	i	i	i	i
Cc1cccc(Cn2cnc3ccccc32)c1	i	i	i	i	84.2	53.2
CCOC(=O)C1CCCn2c1nc1sc3c(c1c2=O)CCCC3 (configuration not stated)	i	i	i	i	66	77
CNC(=O)N(c1ccccc1)c1ccccc1	i	i	i	i	i	i
CN(C)Cc1nc2ccccc2c(=O)n1Cc1nc(-c2cc3ccccc3o2)cs1	i	i	i	i	i	70
CC(C)Oc1ccc(N2CC(C(=O)Nc3ccccc3F)CC2=O)cc1 (configuration not stated)	i	i	i	i	i	i
CN(C)S(=O)(=O)N1CCN(c2ccccc2)CC1	i	i	i	i	86	i
COc1ccnc(NCc2ccc(Cl)cc2)c1C#N	nt	i	i	i	100	i
CNS(=O)(=O)c1cccc(C(=O)OCc2cc(Cl)cc3c2OCOC3)c1	i	i	i	i	77.5	i
COc1ccc(NC(=O)CN2CCN(C3c4ccccc4-c4ccccc43)CC2)cc1	i	i	i	i	59	95
C=CCNC(=O)c1ccc(N(C)S(=O)(=O)c2ccc(OC)cc2)cc1	i	i	i	i	73	86
Cc1cc(Br)cc2c(C(=O)Nc3c(C)n(C)n(-c4ccccc4)c3=O)cc(-c3cccs3)nc12	nt	i	i	i	i	76
SMILES	MRP reversal	CYP2C9 act	MRP1 act	CYP2C19 act	CYP2C19 inhib	CYP2C9 inh
Cn1c(C(=O)O)c(CC(=O)NCc2cccnc2)c2ccccc21	i	i	i	i	i	63
COc1ccc(NC(=O)CN2c3cccc4cccc(c34)S2(=O)=O)c(OC)c1	i	i	i	i	91	i
Cc1ccc(NC(=O)c2cc(C)nn2-c2ccccc2)cc1	i	i	i	i	60	i
Cc1ccc(Cl)c(OCC(=O)Nc2sc(C)c(C)c2C#N)c1	nt	nt	i	nt	nt	nt
CCCCn1c2c(c(=O)n(C)c1=O)C(c1ccc(OC)cc1)N1CCCCCC1=N2 (configuration not stated)	nt	i	i	i	i	i
CCOc1ccc(C(=O)N2CCN(c3ccccc3)CC2)cc1OCC	i	i	i	i	i	i
Fc1ccccc1CSc1nnc(-c2ccccc2)o1	i	i	i	i	87.3	76.7
O=C(COc1ccccc1)Nc1cccc2nsnc12	i	i	i	i	53.3	i
